Reference: PubChem BioAssay (Tox21)
Results filed as inconclusive are left out. A call without a number means that no potency is given here. The source made the active and inactive calls. Calls follow the shape of the dose curve; as a rule, active = well fitted activation curve with a large enough effect in the signal ratio in the repeat runs (not every such curve was filed as active); inconclusive = weak or mixed curves; inactive = flat fitted curve, though single readings scatter; the % refers to the signal ratio.

Assay: qHTS assay to identify small molecule agonists of H2AX (AID 1224845)
Conditions: CHO-K1 phospho-H2AX Ser139 HTRF, 3 h; series mostly up to 154 µM
Text: National Center for Advancing Translational Sciences [NCATS]
NIH Chemical Genomics Center [NCGC]
U.S. Environmental Protection Agency [EPA]
National Institutes of Environmental Health Sciences [NIEHS]
National Toxicology Program [NTP]
U.S. Food and Drug Administration [FDA]
HTRF phospho-H2AX (Ser139) assay (Cisbio Bioassays, US) enables the quantitative detection of the histone variant H2AX when phosphorylated on serine 139. When double-stranded DNA breaks, either by ionizing radiation or endogenous physiological processes, H2AX becomes phosphorylated at Ser139. This phospho-Ser139 serves as a sensitive biomarker for the detection of such breaks, localizing the site of DNA repair. So, HTRF phospho-H2AX Ser139 is a pertinent assay to study genome stability, the cell cycle, DNA repair, and it serves as a biomarker for cancer, and to understand aging. Wild type CHO-K1 cells were used to identify the inducers of Phospho-H2AX Ser 139 from the Tox21 10K compound collections.
Tox21 Assay Protocol Summary:
The CHO-K1 cells suspended in culture medium containing 10% FBS were dispensed at 1000 cells/ 3 ul/well in 1536-well white wall/solid bottom plates (Greiner Bio-One North America, NC) using a Multidrop Combi (Thermo Fisher Scientific Inc., Waltham, MA). After the assay plates were incubated at 37C overnight, 23 nl of compounds at 15 concentrations (from 5-48 columns) or positive control (from 1 to 4 columns) were transferred to the assay plates using a Pintool station (Wako, San Diego, CA) into each well resulting in a final DMSO concentration of 0.76%. After 3hr incubation at 37C, 1 uL/well Supplemented Lysis buffer (diluted 100 fold blocking reagent in lysis buffer) (HTRF Phospho-H2A.X (S139) Assay kit from Cisbio US Inc., Bedford, MA) was added using a Flying Reagent Dispenser (FRD) (Aurora Discovery, CA). After 10sec spin at 1000 rpm in a plate centrifuge, the assay plates were incubated at room temperature for 30 min. Then followed by the addition of 1 uL/well detection buffer (containing a mixture of two antibodies, one labeled with cryptate, Anti pH2AX (S139)-K and another labeled with d2, Anti H2AX-d2) using FRD. After incubation at room temperature for 24 hr, the time resolved fluorescence at excitation 320 nm and emissions at 665 nm and 620 nm was measured using an Envision plate reader (PerkinElmer, Waltham, MA).

Row | SMILES | Potency
1 | COc1cc(C(C)=O)ccc1OCCCN1CCC(c2noc3cc(F)ccc23)CC1 | inactive
2 | CCCCCCCCCCCCCCCC(=O)OCC | inactive
3 | O=C(CCS)OCC(COC(=O)CCS)(COC(=O)CCS)COC(=O)CCS | inactive
4 | CCCCC(CC)COS(=O)(=O)O (stereo not given) | inactive
5 | CC1C(C)(C)C2=C(C(=O)CCC2)C1(C)C (stereo not given) | inactive
6 | C=C(C)C(=O)OCCC(F)(F)C(F)(F)C(F)(F)C(F)(F)C(F)(F)C(F)(F)F | inactive
7 | O=c1[nH][nH]c(=O)c2cc([N+](=O)[O-])ccc12 | inactive
8 | CC(C)(O)CCc1ccccc1 | inactive
9 | CC(=O)OCC1=C(C(=O)O)N2C(=O)[C@@H](NC(=O)CSc3ccncc3)[C@H]2SC1 | inactive
10 | Cc1ccc(Nc2c(F)cccc2Cl)c(CC(=O)O)c1 | inactive
11 | C[C@@H]1C[C@H]2[C@@H]3CCC4=CC(=O)C=C[C@]4(C)[C@@]3(F)[C@@H](O)C[C@]2(C)[C@@]1(O)C(=O)COP(=O)(O)O | inactive
12 | CCC1CCC(CCC(=O)O)C1 (stereo not given) | inactive
13 | CC[C@H]1OC(=O)[C@H](C)[C@@H](O[C@H]2C[C@@](C)(OC)[C@@H](O)[C@H](C)O2)[C@H](C)[C@@H](O[C@@H]2O[C@H](C)C[C@H](N(C)C)[C@H]2O)[C@](C)(O)C[C@@H](C)C(=O)[C@H](C)[C@@H](O)[C@]1(C)O | inactive
14 | CCC(CO)(CO)CO | inactive
15 | CC(C)(C)C1(CCc2ccc(Cl)cc2)CO1 (stereo not given) | inactive
16 | CC(C)OC(=O)c1ccccc1C(=O)OC(C)C | inactive
17 | CCNc1nc(N)nc(Cl)n1 | inactive
18 | O=C(O)c1cccc(Oc2ccccc2)c1 | inactive
19 | CC(C)(C)NCC(O)COc1cccc2c1C[C@H](O)[C@H](O)C2 (stereo not given in full) | inactive
20 | CCCCCCCCCCCC(=O)OCC(O)CO (stereo not given) | inactive

Row | SMILES | Potency
21 | CC(CN(CCN(CC(C)OCCO)CC(C)OCCO)CC(C)OCCO)OCCO (stereo not given) | inactive
22 | CC1=C2[C@@H]([C@H](C)CC[C@H]2/C=C(\C)C(=O)O)[C@H](O)C1 | inactive
23 | O=S(=O)(Cl)c1c(Cl)cccc1Cl | inactive
24 | CC[C@H]1OC(=O)[C@H](C)[C@@H](O[C@H]2C[C@@](C)(OC)[C@@H](O)[C@H](C)O2)[C@H](C)[C@@H](O[C@@H]2O[C@H](C)C[C@H](N(C)C)[C@H]2O)[C@](C)(O)C[C@@H](C)/C(=N\OCOCCOC)[C@H](C)[C@@H](O)[C@]1(C)O | inactive
25 | COc1ccc2nc(S(=O)Cc3ncc(C)c(OC)c3C)[nH]c2c1 (stereo not given) | inactive
26 | Cc1oc(=O)oc1COC(=O)[C@@H]1N2C(=O)[C@@H](NC(=O)[C@H](N)c3ccccc3)[C@H]2SC1(C)C | inactive
27 | CCOC(=O)c1c(N)sc2c1CCN(Cc1ccccc1)C2 | inactive
28 | CC12CC3CC(C)(C1)CC(N)(C3)C2 | inactive
29 | Nc1ccc(S(=O)(=O)NCc2ccccc2)cc1 | inactive
30 | CS(=O)(=O)c1ccc([C@@H](C[C@H]2CCC(=O)C2)C(=O)Nc2cnccn2)cc1Cl | inactive
31 | Cc1ccc2c(c1[N+](=O)[O-])C(=O)c1ccccc1C2=O | inactive
32 | CC(C)c1ccc(C(=O)N=C(N)N)cc1S(C)(=O)=O | inactive
33 | C/C(C=O)=C\c1ccccc1 | inactive
34 | O=C(O)c1cccc(C[C@@H]2COc3ccc(OCc4nc5cc(F)ccc5s4)cc3[C@@H]2O)c1 | inactive
35 | O=C(O)CO | inactive
36 | C=C(C)c1ccccc1 | inactive
37 | O=C(c1ccccc1)C1CCC1 | inactive
38 | CCCC(=O)OC(=O)CCC | inactive
39 | Cc1cccc(C)c1NC(=O)c1cc(S(N)(=O)=O)c(Cl)cc1O | inactive
40 | Nc1ccn([C@H]2CS[C@@H](CO)O2)c(=O)n1 | inactive
